Reference: PubChem BioAssay (NCATS)
Records with an inconclusive call do not appear. The source made the active and inactive calls. Calls come from the whole dose curve; as a rule, active = well fitted inhibition curve with a large enough effect; inconclusive = small, poorly fitted or top-dose-only effect, or effect the other way; inactive = flat fitted curve, though single readings scatter.

molecular target: ATP-dependent 6-phosphofructokinase (Trypanosoma brucei brucei) (UniProt O15648); experiment: qHTS Assay to Find Inhibitors of T. brucei phosphofructokinase: hit validation (AID 492961); conditions: T. brucei PFK, ADP-Glo luminescence; series mostly up to 51.4 µM; activity change, negative = inhibition: at the top concentration
How it was run: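 Luminescence from ADP-Glo reports ADP generated as T. brucei PFK (1.25 nM) phosphorylates 0.5 mM fructose-6-phosphate using 0.1 mM ATP. Reactions ran 45 min at room temperature, pH 8.0.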
% is set by controls: 0 for no effect and ±100 for the full control effect.

Sequence of ATP-dependent 6-phosphofructokinase (Trypanosoma brucei brucei) (O15648 whole entry, looked up): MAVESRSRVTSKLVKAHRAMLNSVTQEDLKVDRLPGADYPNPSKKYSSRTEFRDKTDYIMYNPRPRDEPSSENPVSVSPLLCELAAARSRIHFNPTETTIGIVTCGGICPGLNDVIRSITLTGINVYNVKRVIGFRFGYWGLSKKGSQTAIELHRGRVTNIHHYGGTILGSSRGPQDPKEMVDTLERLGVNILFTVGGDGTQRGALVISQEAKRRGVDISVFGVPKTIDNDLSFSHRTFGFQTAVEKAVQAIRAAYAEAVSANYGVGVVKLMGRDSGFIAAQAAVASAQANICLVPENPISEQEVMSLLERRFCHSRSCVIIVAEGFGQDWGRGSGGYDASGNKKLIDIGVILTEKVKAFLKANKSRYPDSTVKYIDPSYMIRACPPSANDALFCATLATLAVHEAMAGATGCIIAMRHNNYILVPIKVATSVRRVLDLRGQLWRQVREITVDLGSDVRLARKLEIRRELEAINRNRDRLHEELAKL

Row | Structure (SMILES) | activity change, negative = inhibition
1 | CC(=O)N=c1sc(S(N)(=O)=O)nn1C | -2.59% [at 24.3 µM] (inactive)
2 | CNC(=O)OCc1cccc(COC(=O)NC)n1 | -2.44% (inactive)
3 | CO | -12% (inactive)
4 | O=C(O)CCC(=O)c1ccc(-c2ccccc2)cc1 | 5.97% [at 24.3 µM] (inactive)
5 | C=C1C(CCl)(CCl)C2(Cl)C(Cl)C(Cl)C1(Cl)C2(Cl)Cl (stereo unspecified) | -0.666% (inactive)
6 | CC(/C=C/C=C(\C)C(=O)O[C@@H]1O[C@H](CO[C@@H]2O[C@H](CO)[C@@H](O)[C@H](O)[C@H]2O)[C@@H](O)[C@H](O)[C@H]1O)=C\C=C\C=C(C)\C=C\C=C(/C)C(=O)O[C@@H]1O[C@H](CO[C@@H]2O[C@H](CO)[C@@H](O)[C@H](O)[C@H]2O)[C@@H](O)[C@H](O)[C@H]1O | -16.2% (inactive)
7 | C=CC[C@@H]1/C=C(\C)C[C@H](C)C[C@H](OC)[C@H]2O[C@@](O)(C(=O)C(=O)N3CCCC[C@H]3C(=O)O[C@H](/C(C)=C/[C@@H]3CC[C@@H](O)[C@H](OC)C3)[C@H](C)[C@@H](O)CC1=O)[C@H](C)C[C@@H]2OC | 12.3% (inactive)
8 | O=C(CCCCCCCCCCCCC1CCCC1)Nc1ccc(S(=O)(=O)c2ccc(NC(=O)CCCCCCCCCCCCC3CCCC3)cc2)cc1 | -19.9% (inactive)
9 | CC1CC(O)CC(C)(C)C1 (stereo unspecified) | 0% (inactive)
10 | C[Se]CC[C@H](N)C(=O)O | -0.346% (inactive)
11 | CCOC(=O)Cc1ccc(-c2ccccc2)cc1 | 2% (inactive)
12 | CCCOC(=O)c1ccccc1O | 7.82% (inactive)
13 | ClC(Cl)Cl | -0.498% (inactive)
14 | Cc1ncc(C[n+]2csc(CCOP(=O)(O)O)c2C)c(N)n1 | 0% (inactive)
15 | CO/N=C(/C(=O)N[C@@H]1C(=O)N2C(C(=O)O)=C(COC(N)=O)CS[C@H]12)c1ccco1 | 6.94% (inactive)
16 | Cc1ccc(S(=O)(=O)O)cc1C | 0.91% (inactive)
17 | O=C(CCCN1CCN2CCCC2C1)c1ccc(F)cc1 (stereo unspecified) | -9.22% (inactive)
18 | N=C(N)c1ccc(/C=C/c2ccc(C(=N)N)cc2O)cc1 | -10.7% (inactive)

Row | Structure (SMILES) | activity change, negative = inhibition
19 | CCCCCc1ccc(C)cc1O | 3.46% (inactive)
20 | CC(C)NCC(O)COc1ccccc1-n1cccc1 (stereo unspecified) | -2.01% (inactive)
21 | Cc1ncc(C[n+]2csc(CCO)c2C)c(N)n1 | 8.23% [at 24.3 µM] (inactive)
22 | CCN(CC)C(=S)S | 7.93% (inactive)
23 | CC1(C)S[C@@H]2[C@H](NC(=O)C3(N)CCCCC3)C(=O)N2[C@H]1C(=O)O | -1.86% (inactive)
24 | CC(C)=CCC/C(C)=C/CC/C(C)=C/CC/C=C(\C)CC/C=C(\C)CCC=C(C)C | 5.85% (inactive)
25 | OC[C@H]1O[C@@](CO)(O[C@H]2O[C@H](CO)[C@@H](O)[C@H](O)[C@H]2O)[C@@H](O)[C@@H]1O | -5.18% (inactive)
26 | CC(C)[C@H](N)C(=O)OCC(CO)OCn1cnc2c(=O)[nH]c(N)nc21 (stereo partly specified) | -1.92% (inactive)
27 | COC(=O)c1ccccc1O | -1.14% (inactive)
28 | CCCCC(CC)CCC(CC(C)C)OS(=O)(=O)O (stereo unspecified) | 13.6% (inactive)
29 | CC(=O)N[C@@H]1C(O[C@H]2O[C@H](C(=O)O)C(O)[C@H](O)[C@H]2O)[C@H](O)[C@@H](CO)O[C@H]1O[C@@H]1C(C(=O)O)O[C@@H](O[C@H]2[C@H](O)[C@@H](CO)OC(O)[C@@H]2NC(C)=O)[C@H](O)[C@H]1O (stereo partly specified) | 18.1% (inactive)
30 | Cc1c(C)c2c(c(C)c1OC(=O)CCC(=O)O)CC[C@@](C)(CCC[C@H](C)CCC[C@H](C)CCCC(C)C)O2 | -0.925% (inactive)
31 | CS(=O)(=O)c1ccc([C@@H](O)[C@@H](COC(=O)CN)NC(=O)C(Cl)Cl)cc1 | -1.73% (inactive)
32 | CC(C)Cc1ccc([C@@H](C)C(=O)NS(C)(=O)=O)cc1 | -1.81% (inactive)
33 | Nc1ncnc2c1ncn2[C@H]1CC[C@@H](CO)O1 | -4.31% (inactive)
34 | CCOc1cc(-c2nccc3cc(OC)c(OC)cc23)cc(OCC)c1OCC | 19.6% (inactive)
35 | C=CCCCCCCCCC(=O)OC | -9.52% (inactive)
36 | O=C(NNCS(=O)(=O)O)c1ccncc1 | 0% (inactive)
